PubChem BioAssay (Tox21)
Inconclusive results are not listed. Calls of active or inactive are those of the source. Unless noted, calls come from the whole dose curve; as a rule, active = well fitted curve in the direction sought with a large enough effect in the repeat runs; inconclusive = weak or mixed curves; inactive = no such curve, though single readings can be large; an effect the other way counts as inactive or inconclusive.

Tests used:
[1] = qHTS assay for small molecule agonists of the p53 signaling pathway (AID 651631; calls by dose curve; note: nearly all actives have a fitted effect of over 15% in size; note: potency is the fitted concentration of half-maximal effect); details: HCT-116 p53RE-bla reporter, beta-lactamase FRET ratio, 16 h; series mostly up to 73.3 µM
In short: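 HCT-116 cells carrying a stable p53 response element–beta-lactamase reporter were plated, rested 5 h at 37 °C, then exposed to compound in DMSO for 16 h at 37 °C; reporter activity was read as FRET substrate fluorescence after 2 h at room temperature.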

[2] = qHTS assay for small molecules that induce genotoxicity in human embryonic kidney cells expressing luciferase-tagged ATAD5 (AID 651632); details: HEK293T ATAD5-luciferase induction, 16 h; series mostly up to 83.3 µM; note: nearly all actives have a fitted effect of over 15% in size
In short: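 Luminescent reporter readout, HEK293T ATAD5-luc line: 16 hr drug exposure (37C, 5% CO2) followed by Amplite, 30 min RT.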

[3] = qHTS assay for small molecule agonists of the p53 signaling pathway - cell viability (AID 651633; calls by dose curve; note: nearly all actives have a fitted effect of over 30% in size); details: p53RE-bla HCT-116 viability, ATP luminescence, 16 h; series mostly up to 83.3 µM
In short: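 p53RE-bla cells, seeded at 4,000 per well and rested 5 h at 37 C/5% CO2, received compounds in DMSO for 16 h at 37 C. CellTiter-Glo was then added, and luminescence was read after 30 min at room temperature to gauge cytotoxicity.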

[4] = qHTS assay for small molecule disruptors of the mitochondrial membrane potential - cell viability (AID 720634; calls by dose curve;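 note: human HepG2 liver cancer cells; nearly all actives have a fitted effect of over 20% in size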); details: HepG2 viability, ATP luminescence (CellTiter-Glo), 1 h; series mostly up to 83.2 µM
In short: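 HepG2, 1 hr compound, 37 C. ATP luminescence via CellTiter-Glo, 30 min RT, same well as m-MPI.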

[5] = qHTS assay for small molecule disruptors of the mitochondrial membrane potential (AID 720635); details: HepG2 mitochondrial membrane potential, Mito-MPS dye ratio; series mostly up to 83.2 µM
In short: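 HepG2 cells (2,000/well) attached overnight at 37C, then took compound for 1 hr at 37C, 5% CO2. Mito-MPS dye was added for 30 min; fluorescence was read at 490/535 nm (monomers) and 540/590 nm (aggregates).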

[6] = qHTS assay to test for compound auto fluorescence at 590 nm (red) in HepG2 cells (AID 720674); details: HepG2 autofluorescence, red 540/590 nm, 1 h; series mostly up to 91.3 µM
In short: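 Rose Bengal sodium served as the red fluorophore standard. HepG2 monolayers (overnight attachment, MEM with 10% FBS) were exposed to test compounds for 1 hr at 37 C and read at Ex 540/Em 590 nm.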

[7] = qHTS assay to test for compound auto fluorescence at 535 nm (green) in HepG2 cells (AID 720675); details: green autofluorescence 485/535 nm, 1 h; series mostly up to 91.3 µM
[8] = qHTS assay to test for compound auto fluorescence at 590 nm (red) in HEK293 cells (AID 720679); details: red autofluorescence 540/590 nm; series mostly up to 91.3 µM
In short: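 Each well held 2,000 HEK293 cells in medium containing 10% dialyzed FBS. Following 4-5 hr attachment at 37C, 23 nL test compound or DMSO was added; plates sat overnight, and red fluorescence (540/590nm) was recorded.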

[9] = qHTS assay to test for compound auto fluorescence at 535 nm (green) in HEK293 cells (AID 720680); details: green autofluorescence 485/535 nm; series mostly up to 91.3 µM
[10] = qHTS assay to test for compound auto fluorescence at 460 nm (blue) in HEK293 cell free culture (AID 720681); details: cell-free medium, autofluorescence 405/460 nm (blue); series mostly up to 91.3 µM
In short: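 Test compounds were pinned into cell-free culture medium (DMEM with 10% FBS) and fluorescence was read directly at Ex/Em 405/460 nm. Signals were expressed as fluorescence equivalents of triamterene, with DMSO vehicle as control.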

[11] = qHTS assay to test for compound auto fluorescence at 535 nm (green) in HEK293 cell free culture (AID 720682); details: cell-free medium, green autofluorescence 485/535 nm, active compounds read high; series mostly up to 91.3 µM
In short: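 Read-out: 485/535 nm fluorescence intensity, calibrated against fluorescein. Medium only (DMEM + 10% FBS, no cells); test compound or DMSO vehicle added by pintool before plate reading.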

[12] = qHTS assay to test for compound auto fluorescence at 590 nm (red) in HEK293 cell free culture (AID 720683); details: cell-free medium autofluorescence, Ex540/Em590 red; series mostly up to 91.3 µM
In short: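 Tox21 10K library compounds were pinned into cell-free DMEM with 10% FBS and fluorescence was read at excitation 540 nm. Activity is expressed as Rose Bengal sodium equivalency.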

[13] = qHTS assay to test for compound auto fluorescence at 590 nm (red) in HepG2 cell free culture (AID 720684); details: cell-free medium autofluorescence, red 540/590 nm; series mostly up to 91.3 µM
In short: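 Red fluorescence (540 nm excitation, 590 nm emission) was measured after compound transfer into cell-free MEM supplemented with 10% FBS. Values are equivalencies against Rose Bengal sodium.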

[14] = qHTS assay to test for compound auto fluorescence at 535 nm (green) in HepG2 cell free culture (AID 720686); details: Cell-free medium, green autofluorescence 485/535 nm; series mostly up to 91.3 µM
[15] = qHTS assay to test for compound auto fluorescence at 460 nm (blue) in HepG2 cells (AID 720687); details: autofluorescence 405/460 nm, 1 h; series mostly up to 91.3 µM
In short: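 Cells (2,000/well in MEM with 10% FBS) attached overnight at 37 C, then were exposed to compound or DMSO for 1 hr at 37 C, 5% CO2. Fluorescence read at Ex/Em 405/460 nm, expressed as triamterene-equivalent signal.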

[16] = qHTS assay to test for compound auto fluorescence at 460 nm (blue) in HEK293 cells (AID 720678); details: blue autofluorescence 405/460 nm; series mostly up to 91.3 µM
In short: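 Cells were seeded and left to adhere for 4-5 hr at 37C. Compounds were then pin-transferred. After an overnight incubation at 37C under 5% CO2, intrinsic fluorescence at 405/460 nm was measured and referenced to triamterene.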

[17] = qHTS assay to test for compound auto fluorescence at 460 nm (blue) in HepG2 cell free culture (AID 720685); details: Cell-free culture medium, blue autofluorescence 405/460 nm; series mostly up to 91.3 µM
In short: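 Compound (23 nL) or DMSO pinned into cell-free MEM with 10% FBS; blue fluorescence read at 405/460 nm excitation/emission, expressed as auto-fluorescence equivalency to triamterene.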

[18] = target: Glucocorticoid receptor (Homo sapiens) (UniProt P04150); experiment: qHTS assay to identify small molecule agonists of the glucocorticoid receptor (GR) signaling pathway (AID 720691; active = well fitted activation curve with a large enough effect in the signal ratio in the repeat runs, not every such curve was filed as active; the % refers to the signal ratio); details: GR-bla HeLa, beta-lactamase reporter ratio, 18 h; series mostly up to 62.4 µM
In short: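 qHTS in GR-bla HeLa cells: 4 h settling at 37 C/5% CO2, 18 h compound incubation at 37 C, 2 h LiveBLAzer B/G FRET substrate at room temperature, fluorescence intensity measured.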

[19] = qHTS assay for small molecules that induce genotoxicity in human embryonic kidney cells expressing luciferase-tagged ATAD5 - cell viability (AID 651634; calls by dose curve; note: nearly all actives have a fitted effect of over 25% in size); details: HEK293T ATAD5-luc cells viability, CellTiter-Fluor, 15.5 h; series mostly up to 83.3 µM
In short: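 Viability read: CellTiter-Fluor fluorescence, 30 min at 37C. Cells: HEK293T, luciferase-tagged ATAD5. Exposure: 15.5 hr, 37C, 5% CO2, compound or DMSO vehicle.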

[20] = target: Glucocorticoid receptor (Homo sapiens) (UniProt P04150); experiment: qHTS assay to identify small molecule antagonists of the glucocorticoid receptor (GR) signaling pathway (AID 720692; active = well fitted inhibition curve with a large enough effect in the signal ratio in the repeat runs, not every such curve was filed as active; the % refers to the signal ratio; note: potency is the fitted concentration of half-maximal effect); details: GR-bla HeLa, beta-lactamase FRET ratio, dexamethasone-stimulated, 18 h; series mostly up to 58.5 µM
In short: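 Inhibition of glucocorticoid signalling is measured in HeLa cells with a GRE-controlled beta-lactamase reporter; cells are co-treated with compound and 5 nM dexamethasone (final) for 18 h before FRET substrate readout.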
% is set by controls: 0 for no effect and ±100 for the full control effect.

Chain of Glucocorticoid receptor (Homo sapiens) (P04150 whole entry, looked up): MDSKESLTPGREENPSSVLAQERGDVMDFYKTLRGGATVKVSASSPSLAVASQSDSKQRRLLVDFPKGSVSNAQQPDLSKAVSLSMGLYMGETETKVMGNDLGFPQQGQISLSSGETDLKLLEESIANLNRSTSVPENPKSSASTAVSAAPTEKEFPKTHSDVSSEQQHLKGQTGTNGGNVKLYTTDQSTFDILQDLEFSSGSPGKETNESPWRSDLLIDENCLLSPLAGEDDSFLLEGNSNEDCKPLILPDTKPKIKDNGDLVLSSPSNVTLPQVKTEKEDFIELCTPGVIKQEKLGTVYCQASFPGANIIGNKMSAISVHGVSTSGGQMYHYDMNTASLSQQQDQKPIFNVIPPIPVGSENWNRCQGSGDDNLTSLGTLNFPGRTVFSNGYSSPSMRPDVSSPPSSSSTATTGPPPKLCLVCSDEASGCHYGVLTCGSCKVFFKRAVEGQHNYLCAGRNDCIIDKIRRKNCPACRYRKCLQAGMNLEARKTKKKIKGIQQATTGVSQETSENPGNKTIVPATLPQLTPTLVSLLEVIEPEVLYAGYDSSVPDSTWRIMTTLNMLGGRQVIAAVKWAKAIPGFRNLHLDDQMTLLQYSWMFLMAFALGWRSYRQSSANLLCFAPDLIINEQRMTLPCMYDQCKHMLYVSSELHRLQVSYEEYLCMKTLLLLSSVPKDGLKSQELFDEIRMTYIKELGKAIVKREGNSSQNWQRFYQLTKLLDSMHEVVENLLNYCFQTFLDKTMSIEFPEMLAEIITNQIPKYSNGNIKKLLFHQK

OC(c1ccccc1)(c1ccccc1)C1CCNCC1
inactive: Potency [1] | Potency [2] | Potency [3] | Potency [4] | Potency [5] | fluorescence, relative to Rose Bengal [6] 0.0965% [at 18.6 µM] | fluorescence, % of fluorescein control [7] 0.0225% [at 18.6 µM] | fluorescence, % of fluorescent control [8] -0.0312% [at 18.6 µM] | fluorescence, % of fluorescein [9] 0.0137% [at 18.6 µM] | fluorescence, % of fluorescent control [10] 0.0014% [at 18.6 µM] | activity change [11] 0.0163% [at 18.6 µM] | fluorescence, % of fluorescent control [12] 0.068% [at 18.6 µM] | fluorescence, % of Rose Bengal [13] -0.191% [at 18.6 µM] | fluorescence, % of fluorescein control [14] -0.0573% [at 18.6 µM] | fluorescence, % of fluorescent control [15] 0.186% [at 18.6 µM]

C[C@@H]1CN(C2CCC(C#N)(c3ccc(F)cc3)CC2)CC[C@]1(C(=O)O)c1ccccc1 (stereo partly drawn)
inactive: Potency [1] | Potency [2] | Potency [3] | Potency [4] | Potency [5] | fluorescence, relative to Rose Bengal [6] -0.0454% [at 18.6 µM] | fluorescence, % of fluorescein control [7] -0.0057% [at 18.6 µM] | fluorescence, % of triamterene [16] 0.0981% [at 18.6 µM] | fluorescence, % of fluorescein [9] 0.0038% [at 18.6 µM] | fluorescence, % of fluorescent control [10] -0.0038% [at 18.6 µM] | fluorescence, % of fluorescent control [12] 0.238% [at 18.6 µM] | fluorescence, % of Rose Bengal [13] -0.17% [at 18.6 µM] | fluorescence, % of fluorescent control [17] -0.0833% [at 18.6 µM] | fluorescence, % of fluorescein control [14] 0.0942% [at 18.6 µM] | fluorescence, % of fluorescent control [15] -0.0325% [at 18.6 µM] | outcome [18]

COc1cc(OC)nc(Oc2cccc(Oc3nc(OC)cc(OC)n3)c2C(=O)O)n1
inactive: Potency [1] | Potency [2] | Potency [3] | Potency [4] | outcome [6] | outcome [7] | outcome [16] | outcome [8] | outcome [9] | outcome [10] | outcome [12] | outcome [13] | outcome [17] | outcome [14] | outcome [15]

CC(C)[N+](=O)[O-]
inactive: Potency [1] | Potency [2] | Potency [3] | Potency [19] | outcome [6] | outcome [7] | outcome [16] | outcome [8] | outcome [9] | outcome [10] | outcome [11] | outcome [12] | outcome [13] | outcome [17] | outcome [14] | outcome [15] | outcome [18] | Potency [20]

CC1=C(C(=O)Nc2ccccc2)S(=O)(=O)CCO1
inactive: Potency [2] | Potency [3] | Potency [4] | outcome [6] | outcome [7] | outcome [16] | outcome [8] | outcome [9] | outcome [10] | outcome [11] | outcome [12] | outcome [13] | outcome [17] | outcome [14] | outcome [15] | outcome [18]
active: Potency [1] 19.3 µM | Potency [20] 48.9 µM

CC(COc1ccc(Oc2ccccc2)cc1)Oc1ccccn1 (stereo not drawn)
inactive: Potency [1] | Potency [2] | Potency [3] | outcome [6] | outcome [7] | outcome [16] | outcome [8] | outcome [9] | outcome [10] | outcome [11] | outcome [12] | outcome [13] | outcome [17] | outcome [14] | outcome [15]

CCCCCCBr
inactive: Potency [1] | Potency [3] | Potency [19] | Potency [4] | Potency [5] | outcome [6] | outcome [7] | outcome [16] | outcome [8] | outcome [9] | outcome [10] | outcome [11] | outcome [12] | outcome [13] | outcome [17] | outcome [14]
